This note sets out measurements from PubChem BioAssay AID651819 (National Center for Advancing Translational Sciences (NCATS), 2012).

SMILES strings stand for the structures. In all, about 360,000 compounds went through this assay and about 1,100 (0.31%) were called active. Rule as the data show it: active = activity change below about -30%; inactive = the rest. The list comes from a sample in which actives are over-represented; it also holds similar structures and randomly drawn compounds.
% is scaled to controls: 0 for no effect and ±100 for the full control effect.

The test deals with cytosolic chaperonin (CCT/TRiC complex). Briefly: High-Throughput Screening for Modulators of Cytosolic Chaperonin Activity. Conditions: purified chaperonin ATPase assay, HTRF ADP detection, 30 min; stronger effect = lower value. An outline of the steps:
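ATPase activity: ADP formed was measured by HTRF Transcreener (665/615 nm ratio) after 30 min at 37 deg C with 10 uM ATP. Compounds screened at one 76 uM concentration against 40 or 20 nM TRiC in Tris pH 7.4/KCl/MgCl2/DTT buffer.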
For the compound `Cc1nc2nc3c(cn2n1)C(=O)CC(c1ccccc1)C3` (configuration not stated), the activity change was -0.882% (inactive). To `O=C(NCCC1CCCCN1S(=O)(=O)c1ccc(Cl)cc1)C(=O)NCc1ccco1` (configuration not stated) belongs 2.22% (inactive); to `Cc1ccc2nc(-c3ccncc3)cc(C(=O)Nc3ccc(OC(F)F)cc3)c2c1`, -2.42% (inactive). The same measure for `COc1ccc(CCNS(=O)(=O)c2ccc(F)cc2)cc1OC`: -67.3% (active); for `CC(C)(C)CN1C(=O)C(=O)NC[C@H]1Cc1cccc2ccccc12`: -2.37% (inactive); for `COC(=O)c1sccc1N/N=C(\C)c1ccc(F)c(Cl)c1`: 0.343% (inactive). To `O=C(NCCCNC(=O)NC1CCCCC1)NC1CCCCC1` belongs -1.85% (inactive). For `Cc1cc(OC(=O)c2ccc(OC(C)C)cc2)c([N+](=O)[O-])c(=O)[nH]1`, the activity change is -0.062% (inactive). Turning to `CC(=O)c1cc2c(cc1NC(=O)Cn1nc(-c3ccc(F)cc3)ccc1=O)OCO2`, the activity change is -31.8% (active). The same measure for `O=C(NNC(=O)c1cccc(S(=O)(=O)Nc2ccc(Cl)cc2)c1)c1ccc(=O)[nH]c1`: -0.309% (inactive). `Cc1ccc(C2C(C#N)C(C#N)N3CCCN23)cc1` (configuration not stated): the activity change is 0.118% (inactive). The same measure for `CCc1ccc(S(=O)(=O)NCC(O)COc2ccc(OC)cc2)cc1` (configuration not stated): 2.49% (inactive); for `O=C1C2C3C=CC(C3)C2C(=O)N1c1ncc([N+](=O)[O-])s1` (configuration not stated): -1.62% (inactive). The same measure for `O=C(NCCCN1CCCCCC1)C1CC(=O)N(C2CCCC2)C1` (configuration not stated): -44.9% (active); for `Cc1n[nH]c(=O)n1-c1ccc(C(C)C)cc1`: 0.471% (inactive). For the compound `CCn1cc(C(=O)NCCO)c(=O)c2cc(F)c(N3CCN(C)CC3)cc21`, the activity change was -0.12% (inactive). To `CCN1C(=NCc2ccc(OC)cc2)N[C@@H](CCc2ccccc2)[C@H](C(=O)NCc2ccc(OC)cc2)[C@H]1C` belongs -0.204% (inactive); to `Cc1nc(SCC(=O)NC2CCCC2)[nH]c(=O)c1C`, -0.123% (inactive). The same measure for `O=C(NCc1ccco1)C1CCCN(S(=O)(=O)c2cccc3nonc23)C1` (configuration not stated): -0.959% (inactive); for `O=C(CCc1nnc2ccc(NCc3ccco3)nn12)Nc1cc(F)ccc1F`: -33.9% (active); for `Cn1c(=O)c(=O)n(C)c2cc(S(=O)(=O)NCCc3ccccc3)ccc21`: -5.22% (inactive). The same measure for `Cn1nc([N+](=O)[O-])nc1Sc1ccc(C(C)(C)C)cc1`: -4.31% (inactive). Consider `CC(C)N(C(=O)Cn1c(SCC(=O)N2CCN(c3ccccc3)CC2)nc2ccccc21)C(C)C`, for which the activity change was -3.64% (inactive). The same measure for `CC1CCN(c2ccc(S(=O)(=O)Nc3cc(C(=O)O)cc(C(=O)O)c3)cc2[N+](=O)[O-])CC1`: -0.243% (inactive); for `Nc1ccc(OCC(O)C[n+]2ccc(CCS(=O)(=O)[O-])cc2)cc1` (configuration not stated): -32.1% (active). The same measure for `COc1ccc(CCNS(=O)(=O)c2ccc(C(=O)NCc3ccco3)cc2)cc1OC`: -2.3% (inactive); for `O=C(CS(=O)(=O)c1ccccc1)Nc1ccc(S(=O)(=O)Nc2ccccn2)cc1`: 0.548% (inactive); for `O=C(CCn1nnc2ccccc21)OCC(=O)c1ccc([N+](=O)[O-])cc1`: 1.01% (inactive). For the compound `CCOC(=O)c1ccccc1NC(=O)c1c(N)n(C)c(=O)[nH]c1=O`, the activity change was 2.1% (inactive). To `C/C(Cc1ccccc1)=N\NC(=O)CNC(=O)c1ccccc1Cl` belongs 0.921% (inactive); to `CCOC(=O)CSc1ncc(-c2cccc(Cl)c2)cn1`, -0.564% (inactive); to `O=C(CCN1C(=O)[C@@H]2Cc3ccccc3CN2C1=O)NCCc1ccccc1`, -0.128% (inactive). The same measure for `O=C(Nc1cccnc1Oc1ncnc2cc(Cl)ccc12)c1ccc(F)cc1`: 1.03% (inactive); for `COc1ccc(C2N=C(N)N=C(N)N2c2ccccc2)cc1OC` (configuration not stated): -35.3% (active). As to `C/C(CC(=O)Nc1cccc(C(F)(F)F)c1)=N\NC(=O)C(=O)NCC(C)C`, the activity change is -0.0398% (inactive). The same measure for `COc1ccc(N)c(C)c1`: -0.166% (inactive). To `O=C(NCCCN1CCOCC1)c1ccc2c(c1)N(Cc1cccc(F)c1)C(=O)c1ccccc1S2` belongs -77.1% (active); to `COc1ccc(CCNC(=O)CCc2ccccc2O)cc1OC`, -0.891% (inactive). The same measure for `COc1cccc(CC2(CO)CCN(Cc3cnc(-c4cccc(C)c4)nc3)CC2)c1`: -1.28% (inactive); for `Cc1ccc(C)c(OCCC(=O)OCC(=O)c2ccc3c(c2)NC(=O)CO3)c1`: -8.24% (inactive). As for `O=C(Nc1ccncc1)c1cc(-c2ccccn2)nc2ccc(Br)cc12`, the activity change is -70.4% (active).

As to `CSc1nc2ccccc2cc1/C=C(\C#N)c1ccc(Cl)cc1Cl`, the activity change is 2.8% (inactive). On to `Cc1ccc2[nH]c(=O)c(CN(C)S(=O)(=O)c3cccc4nonc34)cc2c1`, for which the activity change is -2.6% (inactive). With `Cc1ccccc1CN1CCN(CC(=O)NCc2ccccn2)C1=O`, the activity change was 0.386% (inactive).

Consider `CCc1nc2sc3c(Cl)ncnc3c2c2c1CCCC2`, for which the activity change was -2.15% (inactive). The same measure for `COc1ccc(/C=C/C(=O)OCC(=O)NCc2cccs2)cc1OC`: -2.94% (inactive); for `CC(=O)c1c(C)c[nH]c1C`: 0.144% (inactive); for `O=C(NCCc1ccc(Cl)cc1)C1CC(=O)N(C2CCCCC2)C1` (configuration not stated): -0.359% (inactive). The same measure for `COC(=O)c1ccc(-n2cnc3ccccc32)nc1`: -67.7% (active); for `CSCCC(NC(=O)C1CCC(C)CC1)C(=O)NCc1ccco1` (configuration not stated): -5.62% (inactive); for `O=C(Nc1ccc(Cl)cc1)/C(=C1\CCCN1)[N+](=O)[O-]`: 0.411% (inactive). On to `CC(C)CNC(=O)COC(=O)c1ccccc1OCC(=O)Nc1ccc(Br)cc1`, for which the activity change is 0.0186% (inactive).

For the compound `CC(=O)Cn1ncc(N2CCOCC2)c(Br)c1=O`, the activity change is -7.2% (inactive). To `CC(C)(C)OC(=O)CNC(=O)c1[nH]cnc1C(=O)N[C@@H](CCCCN)C(=O)OC(C)(C)C` belongs 0.783% (inactive); to `Cc1ccccc1CNC(=O)CCC(=O)N1Cc2ccccc2Oc2ncccc21`, -84.3% (active).

On to `CN(C(=O)c1cccc(OC2CCN(S(=O)(=O)N(C)C)CC2)c1)C1CCOC1` (configuration not stated), for which the activity change was -4.71% (inactive). The same measure for `COc1cccc(C(NC(C)=O)c2nc(-c3cnc4ccccc4c3)cs2)c1` (configuration not stated): 0.873% (inactive); for `COC(=O)[C@@]1(Cc2ccc(F)cc2)[C@H]2c3cc(C(=O)N(C)C)n(CCc4c[nH]c5ccc(OC)cc45)c3C[C@H]2CN1C(=O)c1ccccc1`: -0.685% (inactive). For `Cc1c(O)c(C)c2c(c1O)C(=O)C[C@@H](c1ccccc1)O2`, the activity change was -31.9% (active). The same measure for `C=CS(=O)c1sc(Cl)c(N2CCOCC2)c1[N+](=O)[O-]` (configuration not stated): -1.53% (inactive); for `O=C1CC(c2ccccc2)C(=O)N2C(=O)CC(c3ccccc3)C(=O)N12` (configuration not stated): -3.94% (inactive).

With `O=C(CCCCCn1c(=S)[nH]c2ccsc2c1=O)NC1CCCCC1`, the activity change is -30.8% (active). To `Cc1ccc(C)c(N2CCN(C(=O)CCCCCn3c(=S)[nH]c4ccc(N5CCOCC5)cc4c3=O)CC2)c1` belongs 1.65% (inactive); to `Nn1c(SCC(=O)Nc2ccc3c(c2)CCC3)nnc1C1CC1`, -0.2% (inactive); to `COc1ccc(C(CC(=O)Nc2ccc(C)cc2)NC(=O)C(F)(F)F)cc1` (configuration not stated), 0.31% (inactive).

In the case of `O=C(NCCCN1CCCCC1)C1CC(=O)N(CCc2ccccc2)C1` (configuration not stated), the activity change was 0.88% (inactive).

`CC(=O)c1ccc(NC(=O)CCc2nnc3ccc(NCc4ccco4)nn23)cc1`: the activity change was -1.16% (inactive).

`Nc1nc(Nc2ccccc2F)nc(NC2CCCCC2)c1[N+](=O)[O-]`: the activity change is -0.808% (inactive). To `O=C1c2ccccc2C(O)N1Cc1ccccc1` (configuration not stated) belongs -1.07% (inactive); to `O=C(CC(n1cncn1)C(Cl)(Cl)Cl)c1ccc([N+](=O)[O-])cc1` (configuration not stated), -37.2% (active).

`COc1cccc(C(=O)NCCS(=O)(=O)NCC2CCCO2)c1` (configuration not stated): the activity change was -0.161% (inactive). The same measure for `O=C1CS(=O)CN1c1ccc(Oc2ccccc2)cc1` (configuration not stated): -3.89% (inactive).
